# TGFb SMAD3 inh: TGF-b pathway inhibition. AID 588855. HepG2 CAGA-GFP TGF-b/SMAD3 reporter, GFP fluorescence, 18 h; TGF-beta stimulated, 500 pg/mL final. 410,000 compounds, 1.2% hits. Potency, µM (highest dose often 46.1 µM), for the others: at the top dose activity, negative = inhibition, actives largely listed as inhibitors; further: on the % scale 0 is the no-effect control and ±100 the full control effect; nearly all actives have a fitted effect of over 65% in size
#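 Smad-responsive CAGA-GFP expression was quantified in HEPG2 cells exposed to compounds and 500 pg/mL final TGF-beta for 18 h at 37 degrees C; unstimulated wells defined full inhibition.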
# HepG2 viability: counter-screen for TGF-b inhibitors: cytotoxicity in HepG2 cells | HepG2 CAGA-GFP viability, ATP luminescence, 18 h | Potency, µM (doses to about 46.1 µM), for the others: at the highest dose activity change, negative = cytotoxicity, hits mostly cytotoxic | 410,000 compounds, 0.76% hits | AID 588856
#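 HepG2 CAGA-GFP cells (1000/well, DMEM with 1% FBS) received compound, then TGF-beta at 500 pg/mL final, and were incubated 18 hours at 37 degrees C. Viability was read by CellTiter-Glo luminescence. Media-only wells were set as complete cell-killing and DMSO as no toxicity.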
# HT1080-NT tox: kills 2HG-producing HT-1080-NT fibrosarcoma cells. HT-1080-NT fibrosarcoma viability, CellTiter-Glo ATP luminescence, 48 h. Potency, µM (top dose mostly 46.1 µM), for the others: top-dose activity, negative = less viability, most hits filed as cytotoxic. 360,000 compounds, 1.6% hits. AID 686970;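 further: NT is the 2HG producing partner of a matched IDH1 knockdown line; 0% = DMSO-treated cells and -100% = media-only wells without cells; nearly all actives have a fitted effect of over 55% in size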
#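 Luminescent CellTiter-Glo readout after 48 hours of compound exposure at 37 degrees C defined viability of HT-1080-NT cells. Activity was normalized to DMSO wells and cell-free media wells; concentration-response curves were fitted and assigned curve classes.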
# DT40 TDP1 no CPT: qHTS for Inhibitors of human tyrosyl-DNA phosphodiesterase 1 (TDP1): qHTS in cells in absence of CPT; Potency, µM (series often up to 46.2 µM), for inactives: top-dose activity change, negative = growth inhibition, usual class: inhibitors; 420,000 compounds, 15% hits; DT40 Tdp1-/- hTDP1 cells, no CPT, ATP luminescence, 48 h; further: on the % scale 0 is the no-effect control and ±100 the full control effect; nearly all actives have a fitted effect of over 55% in size
#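 DT40 Tdp1-/-;hTDP1 cells, no CPT (DMSO vehicle only), 400 cells/well; compounds pin-transferred; ≥48 hr, 37 °C; CellTiter-Glo 30 min RT dark, luminescence read.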
# DT40 TDP1 CPT: DT40-hTDP1 cell growth loss with CPT. chicken DT40 Tdp1-/-;hTDP1 cells + 20 nM CPT, ATP luminescence, 48 h. Potency, µM (titrated, usually from 46.2 µM), for inactives: top-dose activity change, negative = growth inhibition, actives largely listed as inhibitors. 420,000 compounds, 12% hits. AID 686979; further: on the % scale 0 is the no-effect control and ±100 the full control effect; nearly all actives have a fitted effect of over 55% in size
#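 Cell growth measured by CellTiter-Glo luminescence after a minimum 48 h, 37 C compound exposure with 20 nM CPT in Tdp1-knockout DT40 cells stably expressing hTDP1, seeded 400/well; qHTS titration format.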
# HT1080 IDH1KD tx: kills HT-1080 cells with IDH1 knockdown; HT-1080 IDH1 knockdown viability, ATP luminescence, 48 h; Potency, µM (top dose mostly 46.1 µM), for the others: at the top dose activity, negative = toxicity, most hits filed as cytotoxic; 360,000 compounds, 2% hits; AID 686971;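 further: 0% = DMSO wells and -100% = cell-free medium wells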
#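 HT-1080-IDH1KD cells (IDH1 knocked down), 750/well in RPMI with 5% FBS, treated with compound 48 h at 37 degrees C. Viability by CellTiter-Glo luminescence, normalised to DMSO and no-cell wells; concentration-response curves classed.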
# * hit, by the source's call; ? = inconclusive; . = no result shown. The list is not random: actives were taken first. Their share in the collection is about 17%. The call rests on the fitted dose curve; in most records, active means well fitted curve in the direction sought with a large enough effect; inconclusive means small, poorly fitted or top-dose-only effect, or another doubt; inactive means no such curve, though single readings can be large; an effect the other way counts as inactive or inconclusive. Potency means the concentration at half of the fitted maximal effect.
SMILES,TGFb SMAD3 inh,HepG2 viability,HT1080-NT tox,DT40 TDP1 no CPT,DT40 TDP1 CPT,HT1080 IDH1KD tx
COc1ccc(C2C(C(=O)c3ccco3)=C(O)C(=O)N2CC2CCCO2)cc1OC (stereo not drawn),11.8%,4.0%,-0.2%,?,4.6%,8.6%
O=C(Cc1ccccc1)N/N=C/c1ccc([N+](=O)[O-])s1,?,-79.4%,?,23.1µM*,20.6µM*,?
CC(=O)c1ccc(NC(=O)CSc2nnc(-c3ccco3)c(-c3ccco3)n2)cc1,11.1%,-0.9%,-20.0%,-25.7%,?,-21.7%
O=C(Cn1c2ccccc2c(=O)c2ccccc21)Nc1cccc(F)c1,4.3%,8.2%,-2.6%,?,16.4µM*,-6.7%
Cc1ccc(O)c(C(=O)CC(=O)c2ccc(Cl)cc2)c1,?,-15.9%,?,5.8µM*,7.31µM*,?
Cc1nc(SCC(=O)c2cc3ccccc3oc2=O)c(C#N)c(-c2ccccc2)c1C(=O)Nc1ccccc1,-1.9%,2.3%,5.0%,18.4µM*,?,15.6%
CSc1nc(NS(=O)(=O)c2ccc(F)cc2F)nn1C,11.3%,6.8%,9.9%,0.0%,-16.2%,7.6%
COc1cc(OC)c2c(-c3cccc(-c4ccoc4)c3)cc(=O)oc2c1,?,-4.7%,?,?,?,?
O=C1CCC/C=C/C[C@H](CC(=O)N(CCO)Cc2ccccc2)C(=O)N[C@@H](Cc2ccccc2)CO1,21.8%,9.9%,-5.2%,20.6µM*,?,-1.0%
CN(C)S(=O)(=O)c1ccc(-c2csc(N/N=C/c3ccco3)n2)cc1,?,-43.5%,-23.5%,8.2µM*,11.6µM*,-12.6%
COc1cccc(-c2nccc(NCc3cnc(C)cn3)n2)c1,.,.,.,-18.1%,8.3%,.
Brc1ccc(C2C=Cc3ccccc32)cc1 (stereo not drawn),-0.5%,3.1%,.,?,?,.
C[C@H](CO)N1C[C@H](C)[C@@H](CN(C)S(=O)(=O)c2ccc(F)cc2)Oc2c(NC(=O)Nc3ccc(C(F)(F)F)cc3)cccc2C1=O,?,-25.6%,-28.2%,?,?,-20.9%
CCCCCCN(C(=O)CCCCCN1C(=O)NC(c2ccc([N+](=O)[O-])cc2)C(C(=O)OCc2ccccc2)=C1C)C(C(=O)NCCCC)C1CCCCC1 (stereo not drawn),-4.8%,-27.1%,1.6%,5.8µM*,?,0.0%
COC(=O)c1cc(=O)n(Cc2ccc3c(c2)OCO3)c(=Nc2ccc(F)c(Cl)c2)s1,1.9%,0.8%,14.1%,6.51µM*,8.2µM*,-1.2%
Cc1cc2c(c(-c3nc4ccccc4s3)c1)OC(CNC(=O)CCc1cccnc1)C2 (stereo not drawn),.,.,.,0.13µM*,0.116µM*,.
COC(=O)[C@@]1(Cc2ccccc2)[C@H]2C(=O)N(Cc3ccccc3)C(=O)[C@H]2[C@H]2CN=C(SCC(=O)c3ccccc3)N21,?,-7.4%,8.0%,18.4µM*,?,4.5%
C/C(=C\c1ccccc1)C(=O)Nc1cc(C)on1,17.6%,-2.7%,25.7%,6.0%,-2.9%,8.9%
COc1ccc(C2C=C(c3ccccc3)Nc3nc(CCCO)nn32)cc1 (stereo not drawn),17.6%,-1.0%,0.2%,?,-24.7%,8.6%
COc1ccc(-c2cc(NC=O)c3ncc(-c4cc(OC)c(OC)c(OC)c4)n3c2)cc1,3.6%,-11.0%,?,0.206µM*,0.146µM*,?
CCC(/C=C1\Sc2ccc(OC)cc2N1CCO)=C\c1sc2ccc(OC)cc2[n+]1CCO,0.0%,-1.3%,?,5.17µM*,3.26µM*,?
O=C(Nc1cc(C(F)(F)F)ccc1N1CCCC1)C1CCCO1 (stereo not drawn),-3.4%,-5.9%,-3.2%,-8.5%,0.0%,0.7%
Cc1ccccc1OCc1nnc(SCc2nc3ccccc3c(=O)[nH]2)n1C,-16.1%,-5.0%,13.4%,-2.1%,5.4%,6.2%
CCc1ccc(CNC(=O)CCCn2c(=O)c3cccn3c3cccnc32)cc1,12.1%,14.4%,-1.4%,?,16.4µM*,-5.1%
O=[N+]([O-])c1cc(S(=O)(=O)C(F)(F)F)ccc1N1CCN(c2ccccc2)CC1,4.0%,-20.7%,-4.5%,16.4µM*,?,-5.5%
SMILES,TGFb SMAD3 inh,HepG2 viability,HT1080-NT tox,DT40 TDP1 no CPT,DT40 TDP1 CPT,HT1080 IDH1KD tx
Cc1cnc(CN(C)C(=O)C2CCC(=O)N(CCc3ccc(Cl)cc3)C2)[nH]1 (stereo not drawn),8.7%,4.2%,3.4%,5.8%,-1.7%,1.2%
Cc1nc2c(C(=O)NCCc3ccccc3)c[nH]n2c(=O)c1Cc1ccc(F)cc1Cl,?,-49.1%,.,?,-29.1%,.
Cn1c2ccccc2c2c(C(=O)N3CCN(c4ccccc4)CC3)cn(C3CCCC3)c(=O)c21,-11.0%,-11.7%,?,8.2µM*,25.9µM*,-27.5%
CC(Oc1cccc(Cl)c1)C(=O)Nc1ccccc1C(=O)N1CCCCC1 (stereo not drawn),-13.7%,-24.1%,-1.7%,?,23.1µM*,-4.5%
Fc1ccc(-c2c[nH]c(=S)n2Cc2ccccc2)cc1,-18.4%,-39.8%,-4.8%,?,20.6µM*,2.9%
CCOc1ccc(-c2cc(C(=O)NCc3ccc(OCC)c(OC)c3)[nH]n2)cc1,-6.6%,-9.1%,.,-24.7%,-0.4%,.
Cc1cccc(N2CCN(C(=O)CN3C(=O)COc4ccc(S(=O)(=O)N5CCC(C)CC5)cc43)CC2C)c1 (stereo not drawn),-4.0%,4.8%,.,.,.,.
CCC1(CC)NC(=O)N(CC(=O)Nc2sc3c(c2C(N)=O)CCC3)C1=O,-11.5%,-51.2%,0.4%,-15.1%,-8.9%,-1.1%
O=C(NCc1ccccc1)c1onc(CS(=O)(=O)c2ccc(Cl)cc2)c1C(=O)NCc1ccccc1,-1.5%,-19.3%,0.0%,-20.0%,-17.5%,-8.3%
Cc1nc(N)sc1-c1csc(Nc2ccccc2)n1,-17.7%,0.0%,-2.5%,?,?,-5.1%
CN(N=O)c1ccc2c(c1)Cc1ccccc1-2,-22.4%,-62.3%,.,?,-27.6%,.
Cc1onc(-c2c(F)cccc2Cl)c1C(=O)Nc1nccs1,-5.1%,-20.8%,-22.1%,?,2.7%,-1.5%

# Compound activity (PubChem)
